Assay results from PubChem BioAssay AID1159580 (chemical genetic matrix, 2015).
In all, about 5,500 compounds went through this assay and about 2,000 (36%) were called active. Inconclusive results (about 18%) are left out. No stated cut-off is given here; in the data, active means normalized growth mostly below about 0.91 (no sharp cut-off); inconclusive means no clear call, values can overlap the other calls; inactive means mostly above about 0.92. The list shows a part of the results.

Experiment: chemical genetic growth profiling, strain panel (AID 1159580);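 further: tested at 20 µM; growth read once vehicle control cultures reached saturation at 30 °C; 1 = growth at the plate median or of vehicle wells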
Conditions: growth OD

Measured: normalized growth

CN1C2CCC1CC(OC(c1ccccc1)c1ccccc1)C2 (stereo not given)
active: S. cerevisiae deletion strains, locus YJR075W, strain HOC1, stronger effect = lower value 0.847 | S. cerevisiae deletion strains, locus YLR330W, strain CHS5, stronger effect = lower value 0.809 | S. cerevisiae deletion strains, locus YLR418C, strain cdc73, stronger effect = lower value 0.814 | S. cerevisiae deletion strains, locus YNL233W, strain BNI4, stronger effect = lower value 0.766 | S. cerevisiae deletion strains, locus YOR184W, strain ser1, stronger effect = lower value 0.774 | S. cerevisiae strains, strain wild type, stronger effect = lower value 0.882
inactive: S. cerevisiae deletion strains, locus YJR043C, strain POL32, stronger effect = lower value 0.95 | S. cerevisiae deletion strains, locus YKL009W, strain mrt4, stronger effect = lower value 0.918 | S. cerevisiae deletion strains, locus YKL068W, stronger effect = lower value 0.986 | S. cerevisiae deletion strains, locus YKL085W, strain MDH1 (second series), stronger effect = lower value 0.978 | S. cerevisiae deletion strains, locus YKL085W, strain MDH1, stronger effect = lower value 0.978 | S. cerevisiae deletion strains, locus YKL160W, strain elf1, stronger effect = lower value 1 | S. cerevisiae deletion strains, locus YKR001C, strain vps1, stronger effect = lower value 0.926 | S. cerevisiae deletion strains, locus YKR026C, strain gcn3, stronger effect = lower value 0.972 | S. cerevisiae deletion strains, locus YKR091W, strain srl3, stronger effect = lower value 0.971 | S. cerevisiae deletion strains, locus YLL001W, strain dnm1, stronger effect = lower value 1.01 | S. cerevisiae deletion strains, locus YLL026W, stronger effect = lower value 0.991 | S. cerevisiae deletion strains, locus YLL041C, strain sdh2, stronger effect = lower value 0.995 | S. cerevisiae deletion strains, locus YLR027C, strain aat2, stronger effect = lower value 0.989 | S. cerevisiae deletion strains, locus YLR039C, strain RIC1, stronger effect = lower value 0.795 | S. cerevisiae deletion strains, locus YLR058C, strain SHM2, stronger effect = lower value 0.91 | S. cerevisiae deletion strains, locus YLR102C, strain apc9, stronger effect = lower value 0.996 | S. cerevisiae deletion strains, locus YLR221C, strain rsa3, stronger effect = lower value 0.985 | S. cerevisiae deletion strains, locus YLR258W, strain gsy2, stronger effect = lower value 0.982 | S. cerevisiae deletion strains, locus YLR262C, strain YPT6 (second series), stronger effect = lower value 1.04 | S. cerevisiae deletion strains, locus YLR262C, strain YPT6, stronger effect = lower value 0.647 | S. cerevisiae deletion strains, locus YLR268W, strain sec22, stronger effect = lower value 0.96 | S. cerevisiae deletion strains, locus YLR320W, strain mms22, stronger effect = lower value 0.951 | S. cerevisiae deletion strains, locus YLR342W, strain FKS1 (second series), stronger effect = lower value 0.842 | S. cerevisiae deletion strains, locus YLR342W, strain FKS1, stronger effect = lower value 0.997 | S. cerevisiae deletion strains, locus YLR357W, strain rsc2, stronger effect = lower value 0.958 | S. cerevisiae deletion strains, locus YLR370C, strain arc18, stronger effect = lower value 0.987 | S. cerevisiae deletion strains, locus YLR371W, strain rom2, stronger effect = lower value 0.969 | S. cerevisiae deletion strains, locus YLR384C, strain iki3, stronger effect = lower value 0.999 | S. cerevisiae deletion strains, locus YML016C, strain PPZ1, stronger effect = lower value 0.981 | S. cerevisiae deletion strains, locus YML032C, strain rad52, stronger effect = lower value 0.979 | S. cerevisiae deletion strains, locus YML120C, strain ndi1, stronger effect = lower value 0.985 | S. cerevisiae deletion strains, locus YML124C, strain tub3, stronger effect = lower value 0.993 | S. cerevisiae deletion strains, locus YMR058W, strain fet3, stronger effect = lower value 0.978 | S. cerevisiae deletion strains, locus YMR078C, strain ctf18, stronger effect = lower value 0.954 | S. cerevisiae deletion strains, locus YMR125W, strain sto1, stronger effect = lower value 0.963 | S. cerevisiae deletion strains, locus YMR129W, stronger effect = lower value 0.984 | S. cerevisiae deletion strains, locus YMR205C, strain PFK2, stronger effect = lower value 0.969 | S. cerevisiae deletion strains, locus YMR223W, strain ubp8, stronger effect = lower value 0.948 | S. cerevisiae deletion strains, locus YMR231W, strain pep5, stronger effect = lower value 1 | S. cerevisiae deletion strains, locus YMR263W, strain SAP30, stronger effect = lower value 1 | S. cerevisiae deletion strains, locus YMR307W, strain GAS1, stronger effect = lower value 0.807 | S. cerevisiae deletion strains, locus YNL067W, strain RPL9B, stronger effect = lower value 0.898 | S. cerevisiae deletion strains, locus YNL071W, strain lat1, stronger effect = lower value 0.964 | S. cerevisiae deletion strains, locus YNL128W, strain TEP1, stronger effect = lower value 0.925 | S. cerevisiae deletion strains, locus YNL175C, strain NOP13, stronger effect = lower value 1.03 | S. cerevisiae deletion strains, locus YNL197C, strain WHI3, stronger effect = lower value 1.03 | S. cerevisiae deletion strains, locus YNL209W, strain ssb2, stronger effect = lower value 0.981 | S. cerevisiae deletion strains, locus YNL224C, strain SQS1, stronger effect = lower value 1.01 | S. cerevisiae deletion strains, locus YNL248C, strain rpa49, stronger effect = lower value 0.969 | S. cerevisiae deletion strains, locus YNL250W, strain rad50, stronger effect = lower value 0.971 | S. cerevisiae deletion strains, locus YNL271C, strain bni1, stronger effect = lower value 0.967 | S. cerevisiae deletion strains, locus YNL298W, strain CLA4, stronger effect = lower value 0.95 | S. cerevisiae deletion strains, locus YNL307C, strain MCK1, stronger effect = lower value 0.91 | S. cerevisiae deletion strains, locus YNL322C, strain KRE1 (second series), stronger effect = lower value 0.98 | S. cerevisiae deletion strains, locus YNL322C, strain KRE1, stronger effect = lower value 0.973 | S. cerevisiae deletion strains, locus YNR049C, strain mso1, stronger effect = lower value 0.984 | S. cerevisiae deletion strains, locus YNR052C, strain pop2, stronger effect = lower value 0.972 | S. cerevisiae deletion strains, locus YOL006C, strain TOP1, stronger effect = lower value 0.597 | S. cerevisiae deletion strains, locus YOL012C, strain htz1 1 | S. cerevisiae deletion strains, locus YOL147C, strain pex11, stronger effect = lower value 0.985 | S. cerevisiae deletion strains, locus YOR001W, strain rrp6, stronger effect = lower value 0.99 | S. cerevisiae deletion strains, locus YOR061W, strain CKA2, stronger effect = lower value 0.979 | S. cerevisiae deletion strains, locus YOR069W, strain VPS5, stronger effect = lower value 0.971 | S. cerevisiae deletion strains, locus YOR070C, strain gyp1, stronger effect = lower value 0.989 | S. cerevisiae deletion strains, locus YOR080W, strain dia2, stronger effect = lower value 0.989 | S. cerevisiae deletion strains, locus YOR083W, strain WHI5 (second series), stronger effect = lower value 0.998 | S. cerevisiae deletion strains, locus YOR083W, strain WHI5, stronger effect = lower value 0.998 | S. cerevisiae deletion strains, locus YOR106W, strain vam3, stronger effect = lower value 1 | S. cerevisiae deletion strains, locus YOR136W, strain idh2, stronger effect = lower value 0.972 | S. cerevisiae deletion strains, locus YOR144C, strain elg1, stronger effect = lower value 0.993 | S. cerevisiae deletion strains, locus YOR265W, strain rbl2, stronger effect = lower value 0.988 | S. cerevisiae deletion strains, locus YOR270C, strain vph1, stronger effect = lower value 0.943 | S. cerevisiae deletion strains, locus YOR290C, strain snf2, stronger effect = lower value 0.967 | S. cerevisiae deletion strains, locus YOR316C, strain cot1, stronger effect = lower value 0.986 | S. cerevisiae deletion strains, locus YPL051W, strain arl3, stronger effect = lower value 0.995 | S. cerevisiae deletion strains, locus YPL078C, strain atp4, stronger effect = lower value 0.998 | S. cerevisiae deletion strains, locus YPL106C, strain sse1, stronger effect = lower value 0.912 | S. cerevisiae deletion strains, locus YPL240C, strain hsp82, stronger effect = lower value 0.995 | S. cerevisiae deletion strains, locus YPL241C, strain CIN2, stronger effect = lower value 0.999 | S. cerevisiae deletion strains, locus YPR119W, strain clb2, stronger effect = lower value 0.973 | S. cerevisiae deletion strains, locus YPR141C, strain kar3, stronger effect = lower value 0.966 | S. cerevisiae deletion strains, locus YPR163C, strain tif3, stronger effect = lower value 0.952 | S. cerevisiae deletion strains, locus YPR167C, strain met16, stronger effect = lower value 0.965 | S. cerevisiae deletion strains, strain wtn01, stronger effect = lower value 0.977
